Results on nine compounds are retold here after PubChem BioAssay (NCATS).

Several values for one entry are separate records, joined by “and”; a condition that tells them apart may be missing. Equal values may be shown once. Results filed as inconclusive are left out. For some assays here: Results with a measured potency or affinity are listed apart. Activity calls are given as the source filed them.

The nature of assay [1]: qHTS profiling of the MIPE4 collection as inhibitors of Plasmodium falciparum (DD2) proliferation (Rep 2) (AID 743346; call rule not given here). To be noted: P. falciparum Dd2 in erythrocytes, SYBR Green DNA, 72 h; at 28.5 µM unless noted. The procedure, abridged: (§1)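 Parasite DNA was quantified by SYBR Green I fluorescence (ex 485, em 535 nm) after overnight lysis in saponin/Triton buffer at room temperature. Cultures at 0.3% parasitemia and 2.5% hematocrit were first exposed to compound for 72 h at 37 C; signals were normalised to artemisinin (0.29 uM) and vehicle wells.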
A general note: Quantitative high-throughput screening tests each substance at several concentrations.

The conditions of assay [2]: Ebola virus entry assay, blue channel fluorescence.
For assay [3] the following is noted: Ebola virus entry assay, green fluorescence channel.
The conditions of assay [4]: Ebola virus entry assay, ratio channel readout.
Assay [5] can be described thus: qHTS for Activators of Parkin Expression: LOPAC Validation Assay (NLuc Reporter) (AID 720572; active means well fitted curve in the direction sought with a large enough effect; an effect the other way counts as inactive or inconclusive). To be noted: Parkin promoter NanoLuc reporter cells, luminescence, percent of positive control, DMSO as zero; series mostly up to 46.1 µM. In outline: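 Compound effects on Parkin promoter activity were measured as NanoLuc luminescence after 24 h at 37 C. The neuronal reporter line also carried FLuc, which was read first. LOPAC compounds were tested at 7 concentrations, with normalization to DMSO (0%) and positive control (100%).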

Assay [6] is described as follows: qHTS assay for small molecule agonists of the antioxidant response element (ARE) signaling pathway measured by Nrf2-dependant transcriptional activity (AID 720636; active means well fitted curve in the direction sought with a large enough effect in the repeat runs; an effect the other way counts as inactive or inconclusive; further: % of control where 0% means no effect). To be noted: ARE-luc HepG2, Nrf2 luciferase reporter, 16 h; series mostly up to 92.4 µM. The procedure, abridged: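 First, ARE-luc HepG2 cells attached for 6 hr at 37 C in 1% dialyzed FBS medium. Next, compound or DMSO was added and incubated 16 hr. Finally, ONE-Glo reagent was added and luminescence measured after 30 min.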

Assay [7] in a line: qHTS assay for small molecule antagonists of the retinoid-related orphan receptor gamma (ROR-gamma) signaling pathway - cell viability counter screen (AID 720652; active means well fitted curve in the direction sought with a large enough effect in the repeat runs; an effect the other way counts as inactive or inconclusive;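 further: CHO reporter cells with doxycycline-induced ROR-gamma expression; compound exposure lasted 16 hr before ATP read; on the % scale 0 is the no-effect control and ±100 the full control effect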). To be noted: RORgamma reporter cell line viability counter screen; series mostly up to 92.2 µM. The procedure, abridged: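 Steps: seed CHO cells bearing TET-inducible ROR and ROR response element-luciferase; rest 5 hr at 37 C; add compound, then doxycycline; incubate 16 hr; add CellTiter-Glo and read luminescence as ATP-based viability.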

The nature of assay [8]: qHTS assay for small molecule agonists of the antioxidant response element (ARE) signaling pathway measured by Nrf2-dependant transcriptional activity - cell viability counter screen (AID 720653; active means well fitted curve in the direction sought with a large enough effect in the repeat runs; an effect the other way counts as inactive or inconclusive; further: on the % scale 0 is the no-effect control and ±100 the full control effect). To be noted: ARE-bla HepG2 viability, CellTiter-Glo ATP luminescence, 16 h; stronger effect = lower value. In outline: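 Cytotoxicity counter screen: intracellular ATP quantified by CellTiter-Glo luminescence in the same ARE-bla HepG2 plates, after 16 h compound exposure and a 2 h beta-lactamase substrate step.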

The target in assay [9] is T1, Hexokinase-4 (Homo sapiens) + Glucokinase regulatory protein (Homo sapiens) (UniProt P35557+Q14397). Kind of assay: qHTS assay for inhibitors of recombinant human GCK-GKRP interaction: Diaphorase-coupled assay (AID 743205; active means well fitted curve in the direction sought with a large enough effect; an effect the other way counts as inactive or inconclusive). The settings on record: G6PDH/diaphorase resorufin fluorescence; series mostly up to 57.5 µM. In outline: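 Signal derives from resorufin generated by diaphorase, linked to GCK turnover of glucose (5 mM) and ATP (0.4 mM). Enzyme complex was added after a 20-minute compound preincubation and monitored for 30 minutes.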

Assay [10] has as its target T1, Hexokinase-4 (Homo sapiens) + Glucokinase regulatory protein (Homo sapiens). In words: qHTS assay for inhibitors of recombinant human GCK-GKRP interaction: ADP-Glo assay (AID 743206; active means well fitted curve in the direction sought with a large enough effect; an effect the other way counts as inactive or inconclusive;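 further: plate controls were DMSO plus enzyme for no effect and no enzyme for full effect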). The settings on record: ADP-Glo luminescence, 60 min, 0% = vehicle-only wells with enzyme present; series mostly up to 76.9 µM. In outline:
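Pin-transferred compounds meet a 15 nM GST-GCK/15 nM FLAG-GKRP/2 uM S6P mix (dispense concentrations). ATP is then added to 0.4 mM final with 5 mM glucose, and the reaction runs 60 min at room temperature. ADP is quantified luminescently.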

Assay [11] has the same target. In words: qHTS assay for inhibitors of recombinant human GCK-GKRP interaction: HTRF assay (AID 743207; active means well fitted curve in the direction sought with a large enough effect; an effect the other way counts as inactive or inconclusive;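 further: 0% = DMSO with GCK present and -100% = DMSO wells lacking GCK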). The settings on record: recombinant GCK-GKRP HTRF binding, 60 min; series mostly up to 57.5 µM. In outline:
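Titration screening format: recombinant GST-GCK and FLAG-GKRP at 5 nM, S6P at 2 uM, labelled anti-tag antibodies, 60 min at RT, dual-wavelength HTRF readout.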

Assay [12] is described as follows: qHTS Assay for Identifying Gametocytocidal Compounds (AID 743244; active means well fitted curve in the direction sought with a large enough effect; an effect the other way counts as inactive or inconclusive;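 further: on the % scale 0 is the no-effect control and ±100 the full control effect; actives lower the fluorescent signal which means gametocytes are killed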). The settings on record: P. falciparum 3D7 stage III-V gametocytes, alamarBlue, 72 h; max response: stronger effect = lower value. The procedure, abridged:
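Viability read-out was resazurin reduction (alamarBlue, 24 h) measured at Ex 525/Em 598 nm. Beforehand, late-stage (III-V) 3D7 P. falciparum gametocytes at 20,000 cells/well were incubated with compound 72 h at 37C under 5% CO2.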

The nature of assay [13]: qHTS assay for cell viability of HEK293 cells (AID 743288; active means well fitted curve in the direction sought with a large enough effect; an effect the other way counts as inactive or inconclusive; further: on the % scale 0 is the no-effect control and ±100 the full control effect; nearly all actives have a fitted effect of over 50% in size). The settings on record: ATP luminescence (CellTiter-Glo), 18 h, stronger effect = lower value. In outline:
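HEK293, 18 h, 37 C, ATP luminescence. Cells at 2,000/well were allowed at least 5 h to settle before dosing; CellTiter-Glo developed 30 min at RT.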

The nature of assay [14]: qHTS assay for cell viability of the p53RE-bla HCT-116 cell line (AID 743292; active means well fitted curve in the direction sought with a large enough effect; an effect the other way counts as inactive or inconclusive; further: on the % scale 0 is the no-effect control and ±100 the full control effect; nearly all actives have a fitted effect of over 55% in size). To be noted: p53RE-bla HCT-116 viability, ATP luminescence, 16 h; series mostly up to 95 µM. In outline: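 Quantitative high-throughput format: compounds in DMSO were pinned onto p53RE-bla HCT-116 cells (4,000/well) and incubated 16 h at 37 C. Total intracellular ATP, read by CellTiter-Glo luminescence, reflects viable cell number.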

A short description of assay [15]: qHTS profiling for inhibitors of Plasmodium falciparum (3D7) proliferation (AID 743322; call rule not given here;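 further: infected erythrocytes exposed to compound for 72 h before lysis; 100% = DMSO vehicle wells and 0% = 0.29 µM artemisinin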). The settings on record: P. falciparum 3D7 proliferation; at 28.7 µM (top of the series). The procedure, abridged: as §1
Assay [16] can be described thus: qHTS profiling for inhibitors of Plasmodium falciparum (DD2) proliferation (AID 743323; call rule not given here). The settings on record: lower = more inhibition; at 28.7 µM (top of the series). The procedure, abridged: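 P. falciparum Dd2-infected erythrocytes (0.3% parasitemia, 2.5% hematocrit) exposed 72 h at 37 C, 5% CO2. Lysis with SYBR Green, overnight at room temperature, fluorescence 485/535 nm; normalized to 0.29 uM artemisinin and DMSO.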

Assay [17] in a line: qHTS profiling of the MIPE4 collection as inhibitors of Plasmodium falciparum (3D7) proliferation (AID 743344; call rule not given here;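 further: scaled between DMSO vehicle wells and 0.29 µM artemisinin as full inhibition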). To be noted: P. falciparum 3D7 in erythrocytes, SYBR Green DNA fluorescence, 72 h; at 28.5 µM unless noted. The procedure, abridged: as §1
A short description of assay [18]: qHTS profiling of the MIPE4 collection as inhibitors of Plasmodium falciparum (DD2) proliferation (AID 743345; call rule not given here). The settings on record: P. falciparum Dd2 in erythrocytes, SYBR Green DNA, 72 h; at 28.5 µM unless noted. In outline: as §1
For assay [19] the following is noted: Ebola virus entry assay, blue channel fluorescence. This is another data set of the same source.

T1 sequence (P35557 whole entry, looked up): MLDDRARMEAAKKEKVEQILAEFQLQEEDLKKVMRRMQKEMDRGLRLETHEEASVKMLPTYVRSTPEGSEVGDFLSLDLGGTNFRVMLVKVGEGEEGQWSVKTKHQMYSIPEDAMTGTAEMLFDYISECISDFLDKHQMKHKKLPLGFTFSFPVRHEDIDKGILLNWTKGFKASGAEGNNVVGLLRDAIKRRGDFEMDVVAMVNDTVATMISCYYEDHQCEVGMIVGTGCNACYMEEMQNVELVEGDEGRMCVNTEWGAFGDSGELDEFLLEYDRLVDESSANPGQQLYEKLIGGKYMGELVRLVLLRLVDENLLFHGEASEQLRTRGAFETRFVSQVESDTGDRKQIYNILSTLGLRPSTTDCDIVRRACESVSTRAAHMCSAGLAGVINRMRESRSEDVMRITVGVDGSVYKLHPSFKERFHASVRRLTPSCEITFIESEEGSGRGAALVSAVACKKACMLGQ
T1 sequence (Q14397 whole entry, looked up): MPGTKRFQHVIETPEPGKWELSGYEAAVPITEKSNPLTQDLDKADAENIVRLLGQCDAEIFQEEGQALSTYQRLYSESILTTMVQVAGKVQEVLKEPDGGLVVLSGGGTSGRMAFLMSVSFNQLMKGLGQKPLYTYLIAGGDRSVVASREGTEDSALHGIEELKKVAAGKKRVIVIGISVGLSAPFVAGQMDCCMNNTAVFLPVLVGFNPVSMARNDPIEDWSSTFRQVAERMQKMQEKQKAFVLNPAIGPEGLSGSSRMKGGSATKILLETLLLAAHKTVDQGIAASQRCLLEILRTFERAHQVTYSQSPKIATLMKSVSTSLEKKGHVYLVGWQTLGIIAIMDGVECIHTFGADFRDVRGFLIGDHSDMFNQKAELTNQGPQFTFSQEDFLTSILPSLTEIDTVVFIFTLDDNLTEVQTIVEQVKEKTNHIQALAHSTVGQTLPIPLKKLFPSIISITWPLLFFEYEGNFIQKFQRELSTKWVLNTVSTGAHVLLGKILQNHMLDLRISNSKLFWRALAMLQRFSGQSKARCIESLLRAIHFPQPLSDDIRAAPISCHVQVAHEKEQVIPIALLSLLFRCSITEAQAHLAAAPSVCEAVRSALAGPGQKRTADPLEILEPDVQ

In the case of `CC(C)C[C@H](CN)CC(=O)O`, the parasite growth, % of control (lower = inhibition) in assay [1] amounted to 89%. Besides, the call in assay [2], in assay [3] and in assay [4] was inactive.

As for `O=P1(N(CCCl)CCCl)NCCCO1` (configuration not stated), the call in assay [5], in assay [6], in [7], in assay [9], in assay [10] and in assay [11] was inactive. Besides, the result in assay [2], in [3] and in assay [19] was inactive. The max response was 1.71% (inactive) and -4.84% (inactive) in assay [8]; -0.339% (inactive) and 12.3% (inactive) in assay [12]; -14.2% (inactive) and 0.164% (inactive) in [13]. In assay [14], the Potency result is “inactive”. Also, the remaining parasite growth % (stronger effect = lower value) in [15] is 108% and 105%. Besides, the activity, percent of control in [16] was 108% and 125%. For the same compound, the parasite growth, % of DMSO control in assay [17] turned out to be 42.1%. Moreover, the parasite growth remaining, % of DMSO control (lower = more inhibition) in assay [18] stood at 54.1%. For the same compound, in assay [1], the parasite growth, % of control (lower = inhibition) was 39.6%.

`Cc1onc(-c2ccccc2)c1C(=O)N[C@@H]1C(=O)N2[C@@H](C(=O)O)C(C)(C)S[C@@H]12` displayed a parasite growth, % of control (lower = inhibition) in [1] of 92.1%. In addition, the call in assay [2] and in [3] was inactive.

Regarding `O=C1Nc2ccc(Cl)cc2C(c2ccccc2)=NC1O` (configuration not stated), the max response in assay [12] was 6.98% (inactive) and -4.42% (inactive). The result in assay [2], in [3] and in assay [4] was inactive.

`CCOC(=O)[C@H](CCc1ccccc1)N[C@@H](C)C(=O)N1[C@H](C(=O)O)C[C@H]2CCCC[C@@H]21`: the call in assay [3] and in [4] was inactive.

Consider `Nc1ccn([C@@H]2CS[C@H](CO)O2)c(=O)n1`, for which the compound was classed as inactive in assay [3] and in assay [4].

Consider `CO[C@@]1(NC(=O)Cc2cccs2)C(=O)N2C(C(=O)O)=C(COC(N)=O)CS[C@@H]21`, for which the result in assay [3], in assay [4] and in assay [19] was inactive.

As for `C[C@]12CC[C@@H]3c4ccc(OC(=O)N(CCCl)CCCl)cc4CC[C@H]3[C@@H]1CC[C@@H]2OP(=O)(O)O`, the max response in [12] is 0.678% (inactive) and -5.22% (inactive). Moreover, the parasite growth, % of DMSO control in [17] was 86.9%. Besides, the parasite growth remaining, % of DMSO control (lower = more inhibition) in assay [18] was 97.1%. The compound further showed a parasite growth, % of control (lower = inhibition) in [1] of 86.3%. Further, the result in [2], in assay [3] and in assay [4] was inactive.

As to `COc1ccc2c(c1)C13CCCC[C@@H]1C(C2)N(C)CC3` (some centres not stated), the max response in [12] was 7.6% (inactive). Further, the compound was classed as inactive in [2], in [3] and in assay [4].
